Hits are enriched below; roughly 21% of the tested compounds scored in any of these assays.
Shiga inhibitor = Shiga toxin inhibition | Vero cells, Shiga toxin protein synthesis inhibition reporter | inhibition, % at 38.7 µM | 290,000 compounds, 9.2% hits; in the data active means inhibition mostly above about 28%, no sharp cut-off; inactive means mostly below about 43%; further: 0% is about no effect
Pf growth 48h = inhibits P. falciparum growth in the first generation, 48 h | P. falciparum luciferase growth in erythrocytes, 48 h | Potency, µM (top dose mostly 28.7 µM), inactives show at the highest dose activity change, negative = inhibition, actives largely listed as inhibitors | 310,000 compounds, 5.9% hits; further: potency means the concentration at half of the fitted maximal effect; on the % scale 0 is the no-effect control and ±100 the full control effect
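Here the parasites carry a stable luciferase gene and grow inside erythrocytes in Albumax-based RPMI medium with compound for one erythrocytic cycle. Activity is scored as loss of luminescent signal.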
Pf growth 96h = inhibits malaria parasite growth, 96 h; P. falciparum luciferase reporter growth, 96 h; Potency, µM (titrated, usually from 28.7 µM), without a hit: top-dose activity change, negative = inhibition, usual class: inhibitors; 320,000 compounds, 6.9% hits; AID 504834; further: potency means the concentration at half of the fitted maximal effect; on the % scale 0 is the no-effect control and ±100 the full control effect
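Readout is luminescence from an integrated firefly luciferase in P. falciparum. Red cells, 2% hematocrit and 0.05% parasitemia final, were cultured with compound through two parasite generations (96 hours) at 37 C, 5% CO2.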
CHX counter = counter-screen for Shiga toxin inhibitors: cycloheximide protein synthesis inhibition | cell reporter, cycloheximide protein synthesis inhibition counterscreen | max response, % | 300,000 compounds, 12% hits; in the data active means max response mostly above about 13%, no sharp cut-off; inactive means mostly below about 14%; further: read at 38.3 µM for the half of the compounds with a filed dose; 0% is about no effect
The depositor's hits bear a star; ? = inconclusive; . = no result given; [ ] = remark or other dose. Unless noted, the call rests on the fitted dose curve; in most records, active means well fitted inhibition curve with a large enough effect; inconclusive means small, poorly fitted or top-dose-only effect, or another doubt; inactive means no such curve, though single readings can be large or run the other way.

SMILES	Shiga inhibitor	Pf growth 48h	Pf growth 96h	CHX counter
CC(C)c1ccc(OCc2cccc(C(=O)N/N=C/c3cccnc3)c2)cc1	164*	278%	130%	133*
CC1Cc2ccccc2N1CC(=O)Nc1ccc(N2CCOCC2)cc1 (configuration not stated)	-14	-13%	-13%	8
CCOC(=O)C1CCCN(C(=O)c2cc3c(=O)n(C)c4ccccc4c3n2C)C1 (configuration not stated)	-12	.	8.3µM*	-8
C/C=C/C=C/C(=O)Nc1nccs1	8	86%	?	17*
O=[N+]([O-])c1cc(/C=N/Nc2nc3ccccc3[nH]2)c(O)cc1O	104*	2.1µM*	0%	43*
O=C(Nc1cccc(NC(=O)c2ccccc2)n1)c1ccccc1	.	1%	?	11
Cc1cc(C(=O)Nc2cccc([N+](=O)[O-])c2C)cs1	23	0%	-9%	26*
COc1ccc(NC(=O)C2Cc3ccccc3O/C2=N\O)cc1 (configuration not stated)	114*	-32%[0.00184 µM]	-15%	51*
CCC(c1n[nH]c(=S)n1-c1ccccc1)N(C)C (configuration not stated)	-8	12%	-6%	-4
c1cn(-c2ncnc3sc4c(c23)CCCC4)cn1	-5	-5%	0.17µM*	-4
Cc1ccc([N+](=O)[O-])cc1-c1ccc(/C=C(\C#N)c2[nH]nc(N)c2C#N)o1	28	?	108%	20*
NC(=O)CC(NC(=O)Cc1cccc2ccccc12)c1ccc(NCCCN2CCCC2=O)c([N+](=O)[O-])c1 (configuration not stated)	1	?	?	2
O=C(Nc1ccccc1)Nc1nnc(/C=C/c2ccccc2Cl)s1	6	16%	13%	12
O=C(NC1=NCCS1)c1sc2cc(Cl)cc(Cl)c2c1Cl	9	?	?	-3
COc1ccc(Cc2nc3ccc(C(=O)N4CCC[C@H]4CO)cc3o2)cc1	25	-12%	18%	-3
CC(C)CC(NC(=O)OC(C)(C)C)c1cn([C@@H](Cc2cc3ccccc3[nH]2)C(=O)N2CCN(C(=O)OC(C)(C)C)CC2)nn1 (some centres not stated)	-14	?	5.2µM*	-3
COc1ccc([N+](=O)[O-])c(OC)c1C(=O)NC(=O)Nc1c(F)cc(F)cc1F	-8	?	?	3
CCN(C(=O)CN1C(=O)NC2(CCc3ccccc32)C1=O)C1CCCCC1 (configuration not stated)	.	2%	-12%	.
Cc1c(C(=O)N2CCN(c3ccccc3)CC2)sc2ncnc(N3CCN(c4ccccn4)CC3)c12	-5	?	30%	-6
COc1cc(/C=C/C(=O)c2ccc(O)cc2O)ccc1O	68*	.	.	32*
Cc1cccc(C)c1NCC(=O)N1CCN(Cc2ccccc2)CC1	-10	-13%	-12%	-5
CCN(CC)S(=O)(=O)c1ccc(C(=O)NCC2CCCCC2)cc1	-7	-14%	?	19
COc1ccc(C=O)cc1Cn1ccnc1C	-4	0%	?	-4
CC(=O)N1CCC2(CC1)C(C#N)=C(N)Oc1n[nH]c(CSc3ccc(C)cc3)c12	6	32%	6.6µM*	0
CC12CCC=CC1C(c1ccc3ccccc3c1C=Cc1ccccc1)N(Cc1ccccc1)C2=O (configuration not stated)	-1	.	.	6
SMILES	Shiga inhibitor	Pf growth 48h	Pf growth 96h	CHX counter
COc1cccc(NC(=O)CCC(=O)Nc2cccc(OC)c2)c1	19	13%	5%	-2
COc1cc(NC(=O)c2cc(-c3ccccc3Cl)on2)cc(OC)c1OC	-5	0%	12µM*	1
CN(C)S(=O)(=O)c1cc(NC(=O)CN2CCCc3ccccc32)ccc1Cl	14	?	?	12
COc1ccc(C(=O)NC(C)c2nnc(SCc3ccc(Cl)c(Cl)c3)n2C)cc1 (configuration not stated)	2	?	12µM*	-3
O=C(COc1ccccc1Br)Nc1ccc2c(c1)OCCCO2	66*	199%	115%	47*
CC(C)Sc1nc2[nH]ncc2c(=O)[nH]1	12	-9%	27%	-2
CCOC(=O)C(=O)N/N=C(/c1ccccc1)c1ccc(OC)cc1	29	-70%	-32%	7
COc1ccc(OC)c(NC(=O)NCCCCc2ccccc2)c1	-4	?	?	1
Cc1ccc2c(c1)cc1c(=O)n(CC(=O)N3CCCC3)nc(C)n12	22	15%	?	5

Compound activity deposited in PubChem by National Center for Advancing Translational Sciences (NCATS).
